The results in this text go back to ChEMBL document CHEMBL3988442, “University of Dundee, Small-Polar-MMV Screening Library” (2021).

SMILES strings stand for the structures.

This test concerns the target Shiga toxin 2 (Escherichia coli O157:H7) (UniProt P09385+P09386). Briefly: E. coli 0.157:H7 Shiga Toxin SOP - stx2 screening assay. Also on record: scale not given: direction of the effect not stated beside the values. The test is classed as functional. As to conditions: 30 µM.
On to `Cc1ccccc1-c1cc(NC(=O)CC(C)C)n(CCO)n1`, for which the Percent Effect is -1.82%.
The figure for `CC(=O)c1cc(CC(=O)NCc2ccc(CN(C)C)cc2)cs1` is -38.2%; for `COc1ccc(C(=O)N2Cc3c(Cn4ccnc4)nn(C)c3C2)cc1` it is -6.82%; for `Cc1ncc(CN2Cc3ccccc3O[C@]3(CC[C@H](CO)CC3)C2)cn1` it is 18.1%.
The figure for `Cc1csc(N2CCN(Cc3ccccn3)CC2C)n1` (centres undefined) is -0.687%; for `Cc1cc(C)n(CC2CCCN2C(=O)CCCNc2ncccn2)n1` (centres undefined) it is 26.1%; for `Cn1cccc1C(=O)N1CCn2cc(CNC(=O)CC3CC3)nc2C1` it is -50.9%.
For `COc1cc(CNC2CCc3nc(C(C)C)nn3C2)cc2c1OCO2` (centres undefined), the Percent Effect worked out at 15.4%.
The figure for `Cc1nn(C)c2c(N3CCN(C(=O)NC4CCCCC4)CC3)ncnc12` is -44.8%; for `Cn1cnnc1C1CCCN(C(=O)c2n[nH]c3ccccc23)C1` (centres undefined) it is -4.11%; for `Cc1cc(CN2CCc3nn(C)c(=O)cc3C2)on1` it is 0.17%.
The figure for `Cc1nc(CN2CCCC(N(C)Cc3nnsc3Cl)C2)no1` (centres undefined) is 18.2%; for `O=C(c1ccco1)N1CCOCC2(C1)CN(c1ccccc1)C(=O)CO2` (centres undefined) it is 2.61%; for `Cc1nc(Nc2ncccn2)cc(C2CCCN2C2CCOCC2)n1` (centres undefined) it is -0.835%.
In the case of `Cn1ccc(C(=O)NCc2cccc(CN3CCCC3)c2)cc1=O`, the Percent Effect was -46.4%.
Regarding `Cn1ccnc1CN1CCCCC1Cn1cccn1` (centres undefined), the Percent Effect came out at 11.2%.
The figure for `Cc1ncsc1CCC(=O)N1CCCC[C@H](N(C)C)C1` is 3.62%; for `Cc1ccoc1-c1nnc(CNCC2CCCN2c2cccnn2)o1` (centres undefined) it is 5.85%; for `Cn1cccc1CN1CCC2(CCCN(C(=O)c3cnccn3)C2)C1` (centres undefined) it is -9.19%.
For `Cc1ncsc1CN1C[C@@H](OCC2CC2)[C@H]2OCCC[C@H]21`, the Percent Effect turned out to be 4.7%.
For the compound `COc1ccc(C)cc1CNCc1ccc(-n2nc(C)cc2C)nc1`, the Percent Effect is 26.6%.
Under `Cc1nc(CN2CCCC2c2c(C)nn(C)c2Cl)no1` (centres undefined) stands 18.6%; under `COCCN1CCN(Cc2cccc(C(N)=O)c2)CC1C` (centres undefined), -42.8%; under `N#Cc1ncn(CCC(=O)Nc2c(Cl)cccc2Cl)n1`, -17.7%.
For `O=C(Nc1ccccc1)c1nn(C2CCS(=O)(=O)C2)c2c1CCCC2` (centres undefined), the Percent Effect is 4.6%.
The figure for `Cc1nc(CNC(=O)NCC(O)c2cccc(Cl)c2)cs1` (centres undefined) is -16.9%; for `CC(C)CC(=O)N1CC[C@@H]2[C@H](CC1)N(S(C)(=O)=O)CCS2(=O)=O` it is -14.8%; for `COc1ccc(-c2noc(CN3CCc4cncnc4C3)n2)cc1` it is -15%.
Consider `COc1ccc(CNC(=O)NC2CCC(O)CC2)c(C(F)(F)F)c1` (centres undefined), for which the Percent Effect worked out at 3.3%.
With `O=C(Nc1cccnc1)[C@H]1C[C@@H]2CCN(c3nncs3)C[C@H]2O1`, the Percent Effect is -14%.
On to `COc1ccccc1OCCC(=O)N1CCCC1Cn1cc(C)cn1` (centres undefined), for which the Percent Effect came to 29.9%.
The figure for `C1CC(NCc2nc(C3CC3)no2)CN(Cc2noc(C3CC3)n2)C1` (centres undefined) is 13.3%; for `Cc1nc(C)n(CC2CCCCN2CCCS(=O)(=O)N(C)C)n1` (centres undefined) it is -34.2%; for `OC[C@H]1CC[C@]2(CC1)CN(Cc1ccccn1)Cc1ccccc1O2` it is 2.28%.
The figure for `CSCCNC(=O)c1ccc(OC2CCN(CC(C)(C)C)CC2)c(Cl)c1` is -38.1%; for `Cc1nsc(C(=O)N2CCc3ccccc3C2)n1` it is -13.9%.
Under `CC(C)Nc1ncnc2c1CCN(C(=O)Cc1ccccn1)CC2` stands -44.7%; under `O=S(=O)(N1CCCCC1)N1CCc2nc(C3CCNCC3)ncc2C1`, 13.4%; under `CCC1CN(CCNC(C)=O)CCN1CCOC` (centres undefined), 16.5%.
